Measured values: PubChem BioAssay (Tox21)
Results filed as inconclusive are left out. Unmarked numbers belong to inactive results. Calls come from the whole dose curve; as a rule, active = well fitted cell-killing curve with a large enough effect in the repeat runs; inconclusive = weak or mixed curves; inactive = no such curve, though single readings can be large or run the other way.

assay: qHTS assay to identify small molecule agonists of the peroxisome proliferator-activated receptor delta (PPARd) signaling pathway - cell viability counter screen (AID 743211); settings: PPARd-bla HEK293H viability, CellTiter-Glo luminescence, 17 h; series mostly up to 62.6 µM; activity change, negative = cytotoxicity: at the top concentration; note: nearly all actives have a fitted effect of over 55% in size
Procedure, shortened: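 Counter screen for cytotoxicity run in parallel with the PPARd reporter screen. Beta-lactamase reporter HEK293H cells exposed to compounds 17 h; ATP-based CellTiter-Glo luminescence quantified viability.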
% is set by controls: 0 for no effect and ±100 for the full control effect.

| Structure (SMILES) | activity change, negative = cytotoxicity |
| --- | --- |
| O=C(O)c1ccccc1C(=O)Nc1ccc(S(=O)(=O)Nc2nccs2)cc1 | -2.12% |
| C[C@H](CCC(=O)NCC(=O)O)[C@H]1CC[C@H]2[C@@H]3[C@H](O)C[C@@H]4C[C@H](O)CC[C@]4(C)[C@H]3C[C@H](O)[C@]12C | -5.03% |
| BrC/C=C/CBr | -1.85% [at 29.1 µM] |
| Cc1nc(C)nc(N2C[C@@H](C)N(c3ccnc([C@@H](C)O)n3)[C@@H](C)C2)n1 | -4.43% |
| Nc1cc(S(=O)(=O)O)ccc1S(=O)(=O)O | 0.779% |
| CCC(=O)c1ccc(O)cc1 | 0.33% |
| CCOC(=O)CC(CC(=O)OCC)(OC(C)=O)C(=O)OCC | 1.36% |
| CCCCCCCCCCCCCCCC(=O)NCCO | 1.05% |
| NS(=O)(=O)c1ccccc1OC(F)(F)F | 0.903% |
| CC(C)COC(=O)CC(C(=O)OCC(C)C)S(=O)(=O)O (stereo unspecified) | 6.02% |
| NS(=O)(=O)c1ccc(Cl)c(S(N)(=O)=O)c1 | 9.15% |
| CO[Si](CCCS)(OC)OC | 1.27% |
| COC(/C=C(\C)CCC=C(C)C)OC | 7.9% |
| Cc1ccccc1OCC1CO1 (stereo unspecified) | 6.66% [at 81.1 µM] |
| O=c1cc(O)c(Cl)c[nH]1 | 15.8% |
| CCN(CCC#N)c1ccccc1 | 5.82% |
| CCCCCCCC[Si](OCC)(OCC)OCC | 8.15% |
| Nc1ccc(S(=O)(=O)NC(=O)c2ccccc2)cc1 | -1.98% |

| Structure (SMILES) | activity change, negative = cytotoxicity |
| --- | --- |
| CC(=O)Nc1ncc([N+](=O)[O-])s1 | 3.85% |
| CCC(=O)OCCC(C)CCC=C(C)C (stereo unspecified) | 7.86% |
| C=CCCCCCCCCCCC | -1.9% [at 5.95 µM] |
| CN(C1CCCCC1)S(=O)(=O)c1ccccc1N | -10.8% |
| NCCc1ccn[nH]1 | 0.678% |
| CCCCCCCCCCC | 2.25% |
| COC(=O)CCC(=O)O | 0.873% |
| Cc1oc(=O)oc1CN1CCN(c2cc3c(cc2F)c(=O)c(C(=O)O)c2n3C(C)S2)CC1 (stereo unspecified) | 0.77% |
| CC1CCC(C(C)(C)S)C(=O)C1 (stereo unspecified) | 13.3% |
| CCCCCCCCCOCC1CO1 (stereo unspecified) | 1.78% [at 81.1 µM] |
| C1=CCC(c2ccccc2)CC1 (stereo unspecified) | -0.119% |
| CC(C)CCCC(C)CC=O (stereo unspecified) | -6.95% |
| C=COCCOCCOC=C | 3.15% |
| C=CCOCC(O)CCl (stereo unspecified) | 8.4% |
| CCCCCC(=O)OCC | 10% |
| Cc1cccc(C(=O)O)c1[N+](=O)[O-] | 5.9% |
| C=C(C)C(=O)OC1CC(C)CC(C)(C)C1 (stereo unspecified) | 14.6% |
| CCCOCCOCCOCCO | 5.03% |
